# Measured values taken from PubChem BioAssay (NCATS).
# Records with an inconclusive call do not appear. Where a call stands in place of a potency, no number is given. Activity calls are given as the source filed them. Calls come from the whole dose curve; as a rule, active = well fitted curve in the direction sought with a large enough effect; inconclusive = small, poorly fitted or top-dose-only effect, or another doubt; inactive = no such curve, though single readings can be large; an effect the other way counts as inactive or inconclusive.
# Columns and labels:
# [1] = Primary qHTS for inhibitors of nuclear receptor binding SET domain protein 2 (NSD2) in an isogenic RCH-ACV NSD2 p.E1099K mutant (9B) (AID 1645876); note: nearly all actives have a fitted effect of over 70% in size; note: potency is the fitted concentration of half-maximal effect
# [2] = Primary qHTS for inhibitors of nuclear receptor binding SET domain protein 2 (NSD2) in an RCH-ACV wild type WT cells (2C) (AID 1645877); note: nearly all actives have a fitted effect of over 70% in size; note: potency is the fitted concentration of half-maximal effect
# [3] = target: Catechol O-methyltransferase (Homo sapiens) (UniProt P21964); experiment: Confirmatory Screen for Target Class Profiling of Small Molecule Inhibitors of Methyltransferases (AID 1745852); conditions: MTase-Glo luminescence, SAH detection, recombinant enzyme; measured here: COMT max response; stronger effect = lower value
# Sequence of Catechol O-methyltransferase (Homo sapiens) (P21964 whole entry, looked up): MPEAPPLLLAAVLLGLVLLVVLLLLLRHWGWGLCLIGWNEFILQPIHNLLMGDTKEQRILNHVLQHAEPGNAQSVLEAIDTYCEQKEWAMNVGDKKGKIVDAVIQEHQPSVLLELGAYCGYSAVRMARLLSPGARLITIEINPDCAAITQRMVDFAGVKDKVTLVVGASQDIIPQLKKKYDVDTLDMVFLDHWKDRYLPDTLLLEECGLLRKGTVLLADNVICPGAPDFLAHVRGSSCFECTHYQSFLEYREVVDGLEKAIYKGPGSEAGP
structure (smiles),measurement,setting,value
COc1cc(/C=C/C=O)cc(OC)c1O[C@@H]1O[C@H](CO)[C@@H](O)[C@H](O)[C@H]1O,Potency,[1],inactive
same,Potency,[2],inactive
O=C1NC(=O)C(c2cn3c4c(cccc24)CCC3)C1c1c[nH]c2ccccc12 (stereo not drawn),Potency,[1],1030 nM (active)
same,Potency,[2],916 nM (active)
CC1=CCC2C(C)(C)CCC[C@]2(C)[C@@]12CC[C@](C)(CC(=O)O)O2 (stereo partly drawn),Potency,[2],inactive
O=C1OCc2cc3cccc(O[C@@H]4O[C@H](CO)[C@@H](O)[C@H](O)[C@H]4O)c3c(O)c21,Potency,[1],inactive
same,Potency,[2],inactive
CC1OC(OC2C(O)C(OC3CCC4(C)C(CCC5(C)C4CC=C4C6CC(C)(COC7OC(CO)C(O)C(O)C7O)CC(O)C6(C)CCC45C)C3(C)C)OC(C(=O)O)C2O)C(O)C(O)C1OC1OCC(O)C(O)C1O (stereo not drawn),"activity change, negative = viability loss",[1],-10.7% [at 9.23 µM] (inactive)
same,"activity change, negative = cell killing",[2],-2.6% [at 9.23 µM] (inactive)
CCc1c(-c2ccccc2)c(-c2ccccc2)nn1-c1ccccc1-c1cccc(OCC(=O)O)c1,Potency,[1],inactive
same,Potency,[2],inactive
same,activity,[3],-1.93%
CC(C)CCC1(O)C(=O)C(C)(C)C(O[C@@H]2O[C@H](CO)[C@@H](O)[C@H](O)[C@H]2O)C(C)(C)C1O (stereo partly drawn),Potency,[1],inactive
same,Potency,[2],inactive
same,activity,[3],-56.9%
CCc1c(C)nc2c(-c3cnn(-c4cc(CO)ccn4)c3)c[nH]n2c1=O,Potency,[1],inactive
same,Potency,[2],inactive
C=C(C(=O)O)C1CCC2(C)CCCC(C)(O)C2C1 (stereo not drawn),Potency,[1],inactive
same,Potency,[2],inactive
CC[C@H]1OC(=O)[C@H](C)[C@@H](O[C@H]2C[C@@](C)(OC)[C@@H](O)[C@H](C)O2)[C@H](C)[C@@H](O[C@@H]2O[C@H](C)C[C@H](N(C)C)[C@H]2O)[C@](C)(O)C[C@@H](C)C(=O)[C@H](C)[C@H]2OC(=O)O[C@@]21C,Potency,[1],inactive
same,Potency,[2],inactive
C[S+](CC[C@H](N)C(=O)[O-])C[C@H]1O[C@@H](n2cnc3c(N)ncnc32)[C@H](O)[C@@H]1O (stereo partly drawn),Potency,[1],inactive
same,Potency,[2],inactive
CC1(O)CCCC2(C)C1CCC13CC(CO)C(CCC12)C3 (stereo not drawn),Potency,[1],inactive
same,Potency,[2],inactive
C=C1C(OC(=O)/C(C)=C\C)[C@@]23CCC4[C@@](C)(CCC[C@@]4(C)C(=O)O)C2CC[C@H]1C3OC(C)=O (stereo partly drawn),Potency,[1],inactive
same,Potency,[2],inactive
O=C(CO)[C@@H](O)[C@H](O[C@@H]1O[C@H](CO)[C@H](O)[C@H](O)[C@H]1O)[C@H](O)CO,Potency,[1],inactive
same,Potency,[2],inactive
COC(=O)Cc1cc2c(c([N+](=O)[O-])c1)N(C(=O)CC[C@H](N)C(=O)O)CC2,Potency,[1],inactive
same,Potency,[2],inactive
CC(Nc1ncnc2nc[nH]c12)c1cc2cccc(Cl)c2c(=O)n1-c1ccccc1 (stereo not drawn),Potency,[1],332 nM (active)
same,Potency,[2],468 nM (active)
